WT yeast gro inh: growth inhibition of WT yeast, mitochondrial fusion screen; mitochondrial fusion phenotypic screen, WT strain; inhibition, % at 10 µM; 190,000 tested, 2.1% active; in the data active means inhibition above about 58%; tested in S. cerevisiae
Platelet DG rel: platelet dense granule release activity; human platelet-rich plasma, SFLLRN dense granule ATP release, luminescence; inhibition, %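 (compounds screened at 7.5 µM in platelet-rich plasma)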; 300,000 tested, 0.22% active; AID 1663;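 active means mean replicate score, as percent of positive control, at or above 50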
PHOSPHO1 inh: inhibitors of human PHOSPHO1 phosphatase; 290,000 tested, 1.1% active; AID 1565; Q8TCT1; recombinant PHOSPHO1, absorbance phosphatase assay; inhibition, % at 13.3 µM; in the data active means inhibition above about 60%
Target sequence (Q8TCT1 whole entry, looked up): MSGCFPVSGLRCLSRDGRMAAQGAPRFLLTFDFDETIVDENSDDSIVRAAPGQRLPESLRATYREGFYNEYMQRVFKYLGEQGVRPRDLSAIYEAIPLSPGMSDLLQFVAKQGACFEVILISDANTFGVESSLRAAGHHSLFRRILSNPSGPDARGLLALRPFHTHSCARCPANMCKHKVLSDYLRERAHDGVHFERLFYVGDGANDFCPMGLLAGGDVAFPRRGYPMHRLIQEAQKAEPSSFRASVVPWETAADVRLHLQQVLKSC
Rtt109 Vps75: blocks Candida albicans Rtt109/Vps75 acetyltransferase activity; 330,000 tested, 0.16% active; inhibition, % at 34.9 µM; purified Rtt109/Vps75, ThioGlo CoA-SH fluorescence, 4 h;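 active means inhibition of at least 50% in every replicate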
Target sequence (Q5AAJ8 whole entry, looked up): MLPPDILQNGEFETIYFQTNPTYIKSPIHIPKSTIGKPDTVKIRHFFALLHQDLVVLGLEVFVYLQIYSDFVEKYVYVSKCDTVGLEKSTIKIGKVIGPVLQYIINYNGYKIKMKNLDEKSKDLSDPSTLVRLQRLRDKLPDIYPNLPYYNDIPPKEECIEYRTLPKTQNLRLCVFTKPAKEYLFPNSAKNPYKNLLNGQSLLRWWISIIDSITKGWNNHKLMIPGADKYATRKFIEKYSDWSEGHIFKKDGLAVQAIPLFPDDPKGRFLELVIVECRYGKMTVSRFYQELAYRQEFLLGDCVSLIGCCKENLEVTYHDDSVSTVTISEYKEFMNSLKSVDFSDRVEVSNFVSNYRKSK
TPT1 inh: blocks Candida albicans tRNA 2'-phosphotransferase; AID 1962; recombinant caTPT1, FP RNA substrate dephosphorylation; inhibition, % at 5 µM; 300,000 tested, 0.81% active;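 active means inhibition above the mean of all tested compounds plus 3 SD, set per screening campaign, cut at about 24% in these data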
SKKanGAS inh: SKKanGAS growth inhibition | S. pyogenes SKKanGAS, kanamycin growth, BacTiter-Glo, 6 h | 300,000 tested, 1.3% active | inhibition, % at 7.5 µM;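 active means mean replicate score, as percent of positive control median, at least 50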;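 further: strain carries kanamycin resistance gene driven by streptokinase promoter and grows in 40 µg/ml kanamycin; loss of luminescence reflects streptokinase promoter inhibition or plain growth inhibition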
Each line names hits and unclear results; the compound was inactive in the other large screens; ! = not active in a repeat. Most compounds without a hit are left out; they make up all but 3.9% or so of the library.

COc1ccc(C(=O)N(Cc2nc(-c3ccc(C)cc3)no2)C2CCCCC2)cc1OC	WT yeast gro inh 65
CCn1cc(CN2CCc3c([nH]c4ccccc34)C2c2cccc(O)c2)c(C)n1 (stereo not drawn)	PHOSPHO1 inh 64
O=C(NC(=S)Nc1ccc(N2CCOCC2)c(Cl)c1)c1cncc(Br)c1	SKKanGAS inh 71
Cc1cc(C)n(-c2nc3ccccc3nc2N2CCC(C)CC2)n1	none
COc1cc(/C=N/N=C2/NC(=O)C(c3ccccc3)S2)ccc1O (stereo not drawn)	PHOSPHO1 inh 66.7
CC1(C)CC(CCN(Cc2ccccc2)C(=O)c2ccco2)(c2ccccc2)CCO1 (stereo not drawn)	WT yeast gro inh 63
C=CCn1c(-c2ccccc2)c[nH]c1=S	PHOSPHO1 inh 79
Cc1cnc(NC(=O)c2ccc(-c3ccc([N+](=O)[O-])cc3)o2)s1	none (no result: WT yeast gro inh, Platelet DG rel, PHOSPHO1 inh, TPT1 inh, SKKanGAS inh)
O=C(Cc1ccc(Cl)cc1)NN1C(=O)c2ccccc2C1=O	none (no result: Rtt109 Vps75)
CNc1ccccc1C(C)(C)c1cc(-c2cccc(OC)c2)no1	WT yeast gro inh 62.8
CC(=O)Nc1ccc(NC(=O)CSc2ccc3nnc(CCNC(=O)c4ccccc4)n3n2)cc1	none
CC1CN(S(=O)(=O)c2cccc(C(=O)OCC(=O)Nc3ccc4c(c3)OCO4)c2)CC(C)O1 (stereo not drawn)	PHOSPHO1 inh 62 (no result: Platelet DG rel, SKKanGAS inh)
Oc1[nH]c(=S)sc1C=C1N=c2ccccc2=N1	none (no result: WT yeast gro inh)
Oc1ccc(CCNc2ncnc3ccc(Cl)cc23)cc1	none (no result: WT yeast gro inh)
CCCOc1ccc(C(=O)NNC(=S)NC(=O)c2ccccc2[N+](=O)[O-])cc1	SKKanGAS inh 78 (no result: WT yeast gro inh)
Cc1ccc(-c2csc(NC(=O)CSc3nc4ccccc4c(=O)n3CCCN(C)C)n2)cc1	WT yeast gro inh 82, Rtt109 Vps75 inconclusive
CCC(=O)NC(c1ccc(C)cc1)c1ccc2cccnc2c1O (stereo not drawn)	SKKanGAS inh 71.3 (no result: WT yeast gro inh, PHOSPHO1 inh)
CCOc1cc(/C=N/NC(=O)Cc2ccc(C(F)(F)F)cc2[N+](=O)[O-])c(Br)cc1OC	none
O=C1CCCCC1C(Nc1ccc(Br)cc1)c1ccccc1 (stereo not drawn)	WT yeast gro inh 65
Cc1ccc(CN2C(=O)N/C(=C\c3ccc(N4CCOCC4)cc3)C2=O)cc1	none
Cc1cc(C)nc(NC(=O)c2ccc(Br)cc2)n1	none (no result: WT yeast gro inh)
CSCCC(NC(=O)COc1ccccc1)C(=O)N1CCCC(C)C1 (stereo not drawn)	none (no result: WT yeast gro inh)
COc1ccccc1NC(=O)Nc1ccc(C(=O)N2CCCCC2)cc1	Platelet DG rel 92 (no result: WT yeast gro inh)
Cc1onc(-c2ccccc2Cl)c1C(=O)Nc1nnc(-c2cccc([N+](=O)[O-])c2)s1	WT yeast gro inh 63.9
O=C(Cc1ccc(NC(=O)C2CCN(C(=O)C3CC3)CC2)cc1)Nc1cccc(C(=O)N2CCCCC2)c1	none (no result: WT yeast gro inh, Platelet DG rel, PHOSPHO1 inh, TPT1 inh, SKKanGAS inh)
CCOC(=O)c1ccc(N(CC2CO2)S(=O)(=O)c2ccc(C)cc2)cc1 (stereo not drawn)	none (no result: WT yeast gro inh, Platelet DG rel, PHOSPHO1 inh, TPT1 inh, SKKanGAS inh)
O=C(O)c1cc(S(=O)(=O)N2CCCCC2)ccc1N1CCOCC1	none (no result: WT yeast gro inh, Platelet DG rel, PHOSPHO1 inh, TPT1 inh, SKKanGAS inh)
CCOc1ccc(C(=O)Nc2cc(C)ccn2)cc1	Platelet DG rel 76
Cc1ccc(OCC(=O)Nc2ccc(CN3CCOCC3)cc2)cc1	PHOSPHO1 inh 61 (no result: WT yeast gro inh)
COc1ccc(OC)c(C(=O)COC(=O)COc2ccccc2)c1	none (no result: WT yeast gro inh, Platelet DG rel, PHOSPHO1 inh, TPT1 inh, SKKanGAS inh)
CCOC(=O)C1CCCN(S(=O)(=O)CCNC(=O)c2cccc(OC)c2)C1 (stereo not drawn)	none (no result: WT yeast gro inh, PHOSPHO1 inh)
CC(=O)N1CCCc2cc(S(=O)(=O)CCC(=O)Nc3cccc(C)c3C)ccc21	none (no result: WT yeast gro inh)
CCOC(=O)CCc1c(C)c2ccc(OCC)c(C)c2oc1=O	none (no result: Rtt109 Vps75)
O=C(CSc1cccc[n+]1[O-])Nc1cc(Cl)ccc1[N+](=O)[O-]	none (no result: WT yeast gro inh, Platelet DG rel, PHOSPHO1 inh, TPT1 inh, SKKanGAS inh)
Cc1ccc(NC(=O)c2ccc(=O)[nH]c2)cc1S(=O)(=O)N1CCCCC1	none (no result: WT yeast gro inh)
Oc1ccc(Br)cc1-c1cc(-c2ccc(Cl)cc2)n[nH]1	none (no result: WT yeast gro inh)
COc1ccc(Cn2c(-c3ccc(C)cc3)c[n+]3ccccc23)cc1	WT yeast gro inh 60
O=C(O)C1C2CCC(O2)C1C(=O)Nc1ccc(Br)cc1F (stereo not drawn)	none (no result: WT yeast gro inh, PHOSPHO1 inh)
CCOC(=O)c1sc(N2C(=O)C(O)=C(C(=O)c3ccco3)C2c2cccc(Cl)c2)nc1C (stereo not drawn)	SKKanGAS inh 63 (no result: WT yeast gro inh)
O=C(Nc1ccc(Cl)cc1)[C@@H]1[C@@H]2C(=O)N(c3cccc(F)c3)C(=O)[C@@H]2[C@H]2C=CC=NN21	none (no result: WT yeast gro inh)
CCCCCCCCn1cnc2c(N)c(C)c(C)cc21	WT yeast gro inh 59, Rtt109 Vps75 inconclusive
S=C(Nc1ccc(Cl)c(Cl)c1)NC1CCN(Cc2ccccc2)CC1	WT yeast gro inh 74
CCOc1ccccc1NC(=O)c1nc(S(=O)(=O)Cc2ccccc2)ncc1Cl	SKKanGAS inh 59 (no result: WT yeast gro inh)
CC1Cc2cc(/C(O)=C3/C(=O)C(=O)N(CCCn4ccnc4)C3c3ccc(F)cc3)ccc2O1 (stereo not drawn)	none (no result: WT yeast gro inh)
CCCCOc1ccc(CSc2nc(C)[nH]c2[N+](=O)[O-])cc1[N+](=O)[O-]	PHOSPHO1 inh 60.8 (no result: WT yeast gro inh, Rtt109 Vps75)
CCOC(=O)Nc1nc(-c2ccccc2)c(C(=O)c2ccc(Cl)cc2)s1	WT yeast gro inh 59
O=C(Nc1cc(F)cc(F)c1)c1ccc(NCCCN2CCCCCC2)c([N+](=O)[O-])c1	none
COCCN(Cc1ccc(F)cc1)C(=O)c1cc2ccccc2oc1=O	none (no result: WT yeast gro inh, TPT1 inh)
COc1ccc(C=NNC(=O)NN=Cc2ccc(OC)c(OC)c2)cc1OC	none (no result: WT yeast gro inh, Platelet DG rel, PHOSPHO1 inh, TPT1 inh, SKKanGAS inh)
C/C(=N\NC(=S)NCc1ccccc1)c1ccc2ccccc2c1	WT yeast gro inh 64
CC(C)(C)C(Cn1ccnc1)NC(=O)c1ccc2nc(C3CC3)oc2c1 (stereo not drawn)	Platelet DG rel 58 (no result: WT yeast gro inh)
COC(=O)c1cn(C(=O)c2ccc(F)cc2)c2ccccc12	none (no result: WT yeast gro inh, PHOSPHO1 inh)
COc1ccc(-c2nn(-c3ccccc3)cc2C(=O)NC2CC2)cc1	none (no result: WT yeast gro inh, Platelet DG rel, PHOSPHO1 inh, TPT1 inh, SKKanGAS inh)
CCc1nnc(NC(=O)CSc2nnc(CNc3cccc(Cl)c3)n2CC)s1	none
O=C(/C=C1\NC2(CCCC2)Cc2ccccc21)C(=O)N/N=C/c1ccccc1O	SKKanGAS inh 96
O=C(NN1C(=O)c2cc(Br)ccc2NC1c1ccccc1Cl)c1ccncc1 (stereo not drawn)	none
COc1cccc(-c2nc(N3CC(C)CC(C)C3)c3ccccc3n2)c1O (stereo not drawn)	SKKanGAS inh 65 (no result: TPT1 inh)
COc1cc2c(C#N)c(N3CCN(c4ccccc4OC)CC3)nc(N)c2c(N)n1	SKKanGAS inh 71.7
Oc1ccc(-c2c(C3=CCCCC3)sc3ccccc23)cc1	SKKanGAS inh 56 (no result: WT yeast gro inh)
O=C(COC(=O)CCC(=O)c1cccs1)Nc1ccccc1C(F)(F)F	none (no result: WT yeast gro inh, Platelet DG rel, PHOSPHO1 inh, TPT1 inh, SKKanGAS inh)
CCCn1nnc(NC(=S)NC(=O)CC)n1	PHOSPHO1 inh 60.4
CCCC(=O)OC(C(=O)Nc1cc(C(F)(F)F)ccc1Cl)c1ccccc1 (stereo not drawn)	none
